ABHD5 PLIN5 PPI = blocks binding of human ABHD5 to perilipin-5. Q00G26+Q8WTS1. Split G. princeps luciferase complementation, luminescence, 4 h. inhibition, % at 4 µM. 360,000 tested, 0.78% active. AID 602281;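 active = inhibition above the mean inhibition across every tested compound plus 3 SD, cut at about 22% in these data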
UHRF1 MBD2 ctr = human UHRF1 methylated DNA binding inhibitors; inhibition, % at 4.4 µM; Q96T88; UHRF1 binding to methylated oligo, TR-FRET; 370,000 tested, 0.75% active; in the data active = inhibition above about 21%;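 note: UHRF1 SRA domain binding a hemimethylated CpG hairpin DNA probe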
PRMT1 FP inh = inhibitors of human PRMT1 | recombinant PRMT1, activity-based probe fluorescence polarization | inhibition, % at 2.79 µM | 370,000 tested, 1.3% active | AID 652257;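 active = inhibition above about 21% made by adding two undisclosed values, limit read from the data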
Target sequence (Q99873 whole entry, looked up): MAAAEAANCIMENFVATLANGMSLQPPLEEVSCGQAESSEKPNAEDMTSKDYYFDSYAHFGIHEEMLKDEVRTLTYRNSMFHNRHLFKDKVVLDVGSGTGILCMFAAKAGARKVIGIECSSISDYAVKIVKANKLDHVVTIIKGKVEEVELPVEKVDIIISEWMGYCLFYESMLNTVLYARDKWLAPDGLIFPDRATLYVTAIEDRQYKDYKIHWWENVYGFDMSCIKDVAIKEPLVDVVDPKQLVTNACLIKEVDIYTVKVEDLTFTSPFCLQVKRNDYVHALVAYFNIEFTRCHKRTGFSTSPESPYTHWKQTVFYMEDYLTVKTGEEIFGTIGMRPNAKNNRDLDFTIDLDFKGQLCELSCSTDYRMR
MBD2 inh = MBD2-methylated oligo binding inhibition | TR-FRET, MBD2 binding to methylated oligonucleotide | inhibition, % at 4.4 µM | 370,000 tested, 0.31% active | AID 686964; in the data active = inhibition above about 13%
LEDGF integ inh = blocks HIV-1 LEDGF/p75-dependent DNA integration. TR-FRET IN-LEDGF/p75 DNA integration, Eu/Cy5. inhibition, % at 3.7 µM. 370,000 tested, 0.64% active;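 active = inhibition above the screen-wide mean plus 3 SD, cut at about 13% in these data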;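 note: signal is the Cy5 over europium emission ratio at 671 and 618 nm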
rCAG RNA binder = binds r(CAG) RNA repeats | r(CAG) RNA repeat, TO-PRO-1 dye displacement fluorescence | inhibition, % at 3 µM | 370,000 tested, 1.3% active;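 active = inhibition above the plate cutoff, the mean of all test compounds on that plate plus 3 SD, cut at about 35% in these data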;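 note: higher means more dye released from RNA so lower well fluorescence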
rCAG bind conf = r(CAG) RNA repeat binding, confirmation. inhibition, % at 3 µM. shares compounds with rCAG RNA binder. TO-PRO-1 dye displacement fluorescence. 4,300 tested, 70% active;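 active = inhibition above a per-plate cutoff, the mean inhibition of sample wells plus 3 SD, cut at about 35% in these data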;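 note: loss of TO-PRO-1 fluorescence as compound displaces dye from 1x1 AA loop RNA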
dCAG dye counter = DNA CAG dye complex inhibition counter-screen | shares compounds with rCAG RNA binder | d(CAG) DNA oligo TO-PRO-1 dye displacement, fluorescence | inhibition, % at 3 µM | 4,300 tested, 94% active | AID 652068;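 active = inhibition above its plate's cutoff, the mean test-well inhibition plus 3 SD, cut at about 4.8% in these data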;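 note: hits displace the dye from DNA and so lower well fluorescence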
dCAG dye DR = disrupts DNA CAG TO-PRO-1 complex in dose response; shares compounds with rCAG RNA binder; DNA CAG/GTC duplex TO-PRO-1 dye displacement fluorescence; IC50, µM; 250 tested, 20% active; AID 686960; in the data active = IC50 below about 10 µM
Hits are given with their value; i = inactive; nt = no result shown. In the library only some 4.1% were active in any assay of this set; here they are far more common.

SMILES	ABHD5 PLIN5 PPI	UHRF1 MBD2 ctr	PRMT1 FP inh	MBD2 inh	LEDGF integ inh	rCAG RNA binder	rCAG bind conf	dCAG dye counter	others
CC1(C(=O)NS(=O)(=O)c2ccc3c(c2)CCO3)CCN1C(=O)C1(c2ccc(Cl)cc2)CCC1 (centres undefined)	i	i	i	i	i	35.7	i	i
Cc1ccc2[nH]c(=O)c(CN(Cc3ccc4c(c3)OCO4)Cc3nnnn3Cc3ccco3)cc2c1	i	i	i	i	i	i	nt	nt
COc1ccccc1Cc1c(-c2cccc(Cl)c2)nc2c3ccccc3ccn12	nt	i	i	i	i	i	nt	nt
O=C(NC(=S)Nc1ccc(Cl)c(C(=O)O)c1)c1ccc(OCc2ccccc2)cc1	i	i	i	i	i	68	62	25
Cc1cccc(Cn2cc(COC(=O)N(C)Cc3ccccc3)nn2)c1	nt	i	i	i	i	i	nt	nt
Cc1ccnc(NC(=O)/C=C/c2ccccc2[N+](=O)[O-])c1	nt	i	i	i	i	i	nt	nt
COc1ccc(NS(=O)(=O)c2ccc(O)c(NC(=O)c3ccc(S(=O)(=O)N4CCCCCC4)cc3)c2)cc1	i	i	i	i	i	67.8	77.6	39.1
CCCN1CCCCC(NC(=O)COCc2ccccc2)C1=O (centres undefined)	nt	i	i	i	i	i	nt	nt
O=C(NC(=S)Nc1ccc(S(=O)(=O)Nc2nccs2)cc1)c1ccccc1F	i	i	i	i	i	41.7	41.4	12.9
COC(=O)C1=C(C)N(Cc2ccc(C(F)(F)F)cc2)C(=NCc2ccccc2C(F)(F)F)NC1c1ccccc1C(F)(F)F (centres undefined)	nt	i	i	i	i	i	nt	nt
N#Cc1c(-c2ccc(F)cc2)cc(-c2cccs2)nc1SCC(=O)O	i	i	i	i	i	56.2	45.3	14.2
Cc1cc(Cl)ccc1OC(C)C(=O)Nc1ccc(C(=O)Nc2ccccc2C(=O)O)cc1 (centres undefined)	i	i	i	i	i	77	87	62
CC1(C)CC(=O)C2=C(C1)OC1=C(C(=O)CC(C)(C)C1)C2c1ccc(O)c([N+](=O)[O-])c1	i	i	i	i	i	i	nt	nt
Clc1ccc(-n2c(SCc3cccc4ccccc34)nnc2-c2ccco2)cc1	nt	i	i	i	i	i	nt	nt
CC(=O)Nc1sc2c(c1-c1nc(-c3ccccc3)cs1)CCN(C(C)C)C2	nt	i	i	i	i	nt	nt	nt
Cc1ccc(S(=O)(=O)Nc2ccc(Br)cc2C(NCC(=O)O)c2ccccc2)cc1 (centres undefined)	i	i	i	i	i	72.7	74.5	26.0	dCAG dye DR=i
CC(COc1ccc(Cl)cc1)CN1CCC(C(O)(c2ccccc2)c2ccccc2)CC1 (centres undefined)	nt	i	i	i	i	i	nt	nt
O=C(CSc1nnc(-c2ccccn2)n1-c1ccc(Cl)cc1)Nc1ccc(S(=O)(=O)Nc2nccs2)cc1	nt	i	i	i	i	74	75	39
CCN=C1S/C(=C\c2ccc(O)c(OCC)c2)C(=O)N1CC	i	i	i	i	i	i	nt	nt
O=S(=O)(Nc1ncnc2c1oc1ccccc12)c1ccc(Cl)s1	i	i	i	i	i	36	i	i
Fc1cccc(Cc2c(-c3cccc(Cl)c3)nc3c4ccccc4ccn23)c1	i	i	i	i	i	i	nt	nt
N#C/C(=C\c1ccc(OCc2ccc(C(=O)O)cc2)cc1)C(=O)NCc1ccccc1	i	i	i	i	i	41	i	5.9
O=C(CCN1C(=O)/C(=C/c2cccs2)SC1=S)Nc1ccc(O)cc1	i	i	i	i	i	i	nt	nt
COc1cc(C=NNc2ccc(S(=O)(=O)Nc3ccccc3C(=O)O)cc2[N+](=O)[O-])ccc1O	i	i	i	i	i	89.9	90.5	68.7
COc1ccc(C=Nn2c(-c3ccc(F)cc3)n[nH]c2=S)cc1OCc1ccccc1	nt	i	i	i	i	35	39	12
COC(=O)[C@H](CC(C)C)N(CCCc1cn(CC2CCCCC2)nn1)S(=O)(=O)c1ccc(F)cc1Br	nt	i	i	i	i	i	nt	nt

Screens from PubChem.
